Laboratory results from PubChem BioAssay AID1259422 (The Scripps Research Institute Molecular Screening Center, 2018).
Where “and” joins values, the source holds several entries; their conditions need not be identical. Equal entries are not always repeated. In all, about 640,000 compounds went through this assay and about 9,300 (1.5%) were called active. Many of the other results were omitted from the sample, so actives are more common in it than they were. Values without a mark were called inactive. Rule as the data show it: active = inhibition above about 32%; inactive = the rest.

Assay: TEAD-YAP interaction inhibition, primary screen, TEAD-YAP interaction inhibitor project, luminescence, HEK-TIYL cells (AID 1259422);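 also: 0% = median of test compound wells and 100% = reference inhibitor wells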
Settings: TEAD-Gal4/YAP UAS-luciferase luminescence, at 9.12 µM, active compounds read high

| SMILES | inhibition |
| --- | --- |
| Cc1ccc(OCC(=O)Nc2ccc(-c3nc4cc(C(C)C)ccc4o3)cc2)cc1 | 20.8% |
| O=C(NCCCNc1ccc([N+](=O)[O-])cc1Cl)c1ccc(Cl)cc1 | 3.65% |
| CCCN1C(=O)c2ccccc2NC1c1ccc(O)c(OC)c1 (centres undefined) | 45.1% (active) |
| O=C(O)c1ccc(N2C(=O)c3cccc4cccc(c34)C2=O)cc1O | 9.06% |
| C=CCOC(=O)c1[nH]c2c(c1C)C(=O)CC(c1ccccc1)C2 (centres undefined) | 42.7% (active) |
| COc1cc(Nc2nc(Nc3nccc4ccccc34)nc3c2ncn3-c2ccsc2)cc(OC)c1OC | 12.9% |
| CCN1C(=O)/C(=C\c2ccc(OC)cc2)SC1=S | 6.61% |
| Cc1csc(C(C#N)C(=O)COC(=O)c2sc3cc(F)ccc3c2Cl)n1 (centres undefined) | -0.66% |
| COc1ccc(N2CC(O)=C(c3nc4ccccc4c(=O)[nH]3)C2=N)cc1 | 0.42% |
| CCCCNc1ncnc2c1[nH]c1ccc(F)cc12 | 42.6% (active) |
| CCN(CC)CCCN(Cc1ccco1)C(=S)Nc1cc(C)c(Cl)cc1OC | 3.59% |
| CC(=O)Nc1ccc(Nc2nc(Nc3ccc(-n4ccnc4)cc3)nc3c2ncn3-c2ccsc2)cc1 | 24.8% |
| O=c1oc2ccccc2cc1-c1cn(-c2ccccc2)c(=S)[nH]1 | 72.7% (active) |
| CCOC(=O)c1c(C)[nH]c(C(=O)OCC(=O)Nc2ccccc2C(C)(C)C)c1C | 7.06% |
| CCOc1ccccc1OCC(=O)OCc1ccccc1 | 2.74% |
| COCCN(C(=O)CN1C(=O)c2ccccc2C1=O)C1(C(=O)Nc2ccccc2)CCCC1 | 4.63% |
| CC(C)C(=O)N=C1N=C2C=CC(Cl)=CN2Cc2ccccc21 | -43.4% |
| COCCCNc1ncnc2ccc(I)cc12 | 29.9% |
| COC(=O)C1=C(C)OC(N)=C(C#N)C1c1ccc(OCc2ccccc2)cc1 (centres undefined) | -17.6% |
| CC(=O)c1ccc(NC(=O)c2sc3nc4n(c(=O)c3c2C)CCCCC4)cc1 | -3.85% |
| O=C(N/N=C/c1ccc2c(c1)OCO2)c1cc(O)c(O)c(O)c1 | 9.47% |
| COc1cc(Nc2ccnc(Nc3ccc(N4CCOCC4)cc3)n2)cc(OC)c1OC | 72.7% (active) |
| CC(=O)Nc1sc(C)c(C)c1-c1nc2ccccc2s1 | -2.29% |
| Brc1ccc2ncnc(NCc3cccnc3)c2c1 | 34.6% (active) |

| SMILES | inhibition |
| --- | --- |
| CC12CCC(C(=O)N(NC(=O)c3ccccc3O)C1=O)C2(C)C (centres undefined) | 74.3% (active) |
| COc1cccc(N2CCN(CC(=O)Nc3ccccc3C(N)=O)CC2)c1 | 91.2% (active) |
| Cc1cc(C(=O)COC(=O)C2CC2)c(C)n1-c1ccc(F)cc1 | 39% (active) |
| CC(=O)Nc1ccc(N2C(=O)c3ccc4c5c(ccc(c35)C2=O)C(=O)N(c2ccc(NC(C)=O)cc2)C4=O)cc1 | 5.3% |
| CSCCC(=O)Nc1ccc(Cl)cc1 | 2.57% |
| COc1ccc(/C=C/C(=O)NCCOc2ccc(Cl)cc2)cc1OC | -6.87% |
| Cc1cc(=O)oc2c(OC(=O)c3cc4ccccc4o3)c(OC(=O)c3cc4ccccc4o3)ccc12 | -3.97% |
| COc1ccc(C)cc1NC(=O)CN1C(=O)C(C)N(c2ccc(C)cc2)C1=O (centres undefined) | 8.14% |
| CCN1C/C(=C/c2ccc(NC(C)=O)cc2)C(=O)/C(=C/c2ccc(NC(C)=O)cc2)C1 | 77.6% (active) |
| COc1cc(C(=O)Nc2cc(-c3nc4ccc(C)cc4o3)ccc2C)ccc1OCc1ccc(Cl)cc1 | -64.2% |
| O=C(CSCc1cc2cccc3c2n(c1=O)CCC3)NCc1ccncc1 | 8.05% |
| COc1ccccc1NC(=O)N1CCC2(CC1)OCc1cc(SC)cc(C)c1O2 | 1.69% |
| CCOC(=O)C1=C(C)NC(C)=C(C(=O)OCC)C1c1ccc(C2C(C(=O)OCC)=C(C)NC(C)=C2C(=O)OCC)cc1 | 8.31% |
| CCn1ccc(C(=O)Nc2sccc2C(=O)NC)n1 | 10.4% |
| Cc1cccc(NC(=O)/C=C/c2ccc(F)cc2)c1 | 34.1% (active) |
| c1ccc2c(N3CCCCCC3)nc(CN3CCCCC3)nc2c1 | 3.64% |
| CCc1cccc2sc(N(Cc3ccccn3)C(=O)CSCc3ccccc3)nc12 | 2.11% |
| CCOC(=O)C1=C(C)N=c2s/c(=C\c3ccc(-c4ccc([N+](=O)[O-])cc4)o3)c(=O)n2C1c1cccs1 (centres undefined) | 6.56% |
| Cn1ncc([N+](=O)[O-])c1C(=O)Nc1ccc2nc(NC(=O)C3CCCCC3)sc2c1 | 66.2% (active) |
| CCCn1c(=S)[nH]c2cc(C(=O)NCCN(CC)CC)ccc2c1=O | 12.2% |
| Cn1cc(-c2ccc3cnc(Nc4ccc(-n5cnc(N6CCOCC6)n5)cc4)nc3c2-c2cnn(C)c2)cn1 | 88.5% (active) |
| COc1cc(NC(=O)c2ccccc2)c(C(=O)O)cc1OC | 7.96% |
| COC(=O)NNc1ncnc(N)c1[N+](=O)[O-] | 2.66% |
| Cc1cc(C)nc(/N=C(\N)Nc2ccc(Br)cc2)n1 | 1.37% and -0.43% |

| SMILES | inhibition |
| --- | --- |
| CCN=C1SC(CC(=O)Nc2ccccc2SC)C(=O)N1CC (centres undefined) | -3.27% |
| CC(=O)c1ccc(NC(=O)/C=C/c2cccc([N+](=O)[O-])c2)cc1 | -22.5% |
| Cc1cc(C)c(NC(=O)c2c(Cl)nc(C)c(Cl)c2C)c(C)c1 | -2.91% |
| COC(=O)c1cnn2c(C(F)(F)F)cc(-c3ccc(Br)cc3)nc12 | 13.7% |
| Cc1cc2nc(-c3ccc(NC(=O)c4cc5ccccc5o4)cc3)oc2cc1C | -23.6% |
| COc1ccc(CCNc2ncnc3nc(-c4ccc(C(N)=O)cc4)[nH]c23)cc1 | -4.01% |
| Cc1c(C(c2ccc3c(c2)OCCO3)c2c(C)n(C)n(-c3ccccc3)c2=O)c(=O)n(-c2ccccc2)n1C | 1.2% |
| Cc1ccc(-c2ncn(-c3ccc(Nc4nccc(-c5cc(C#N)cc(N6CCCC(O)C6)c5)n4)cc3)n2)cn1 (centres undefined) | -6.62% |
| CCN(Cc1ccccc1)S(=O)(=O)c1ccc(F)c(C(=O)Nc2ccc(C)cc2)c1 | -16.5% |
| CCCn1c(-c2ccc(S(=O)(=O)N(C)C)cc2)csc1=Nc1ccccc1 | 35.3% (active) |
| C=CCN1C(=S)NC2CC1(C)Oc1c(OC)cccc12 (centres undefined) | 2.23% |
| Nc1nc(Nc2nccc3ccccc23)nc2c1ncn2-c1ccsc1 | 53.2% (active) |
| CC1=CCC(C(=O)O)C(C(=O)Nc2nc3ccc(C)cc3s2)C1 (centres undefined) | -1.36% |
| O=C(Cn1cc([N+](=O)[O-])cn1)Nc1ccc(-c2noc(-c3ccccc3F)n2)cc1 | -22% |
| O=C(COC(=O)CSCc1c[nH]c(=O)[nH]c1=O)Nc1nc(-c2ccccc2)cs1 | -38% |
| Cn1cc(S(=O)(=O)O)cc1-c1nc2ccccc2n1C | 9.5% |
| OCCNC1CCCc2c1[nH]c1ccc(-c3ccccc3)cc21 (centres undefined) | -12.6% |
| COCCn1nnnc1CN(Cc1ccco1)CC1CCCO1 (centres undefined) | -5.83% |
| Cc1ccc2nc3nc4c(C)cccc4c(N)c3cc2c1 | 43.1% (active) |
| CC(C)(C)C(=O)Nc1ccc(C(=O)Nc2nccs2)cc1 | 53.9% (active) |
| COc1ccc(C(=O)CSc2n[nH]c(C)n2)cc1 | -4.7% |
| COc1cccc(CCC(=O)N2CCC(CCC(=O)N(C)Cc3ccccc3)CC2)c1 | 4.53% |
| Cc1ccc(C(=O)Nc2nccs2)cc1C | -7.57% |
| CCSCCOC(=O)C1=C(C)NC2=C(C(=O)CC(c3cccs3)C2)C1c1ccsc1 (centres undefined) | 1.93% |

| SMILES | inhibition |
| --- | --- |
| NC(=O)COC(=O)c1cccc(S(=O)(=O)NCc2ccccc2)c1 | -3.84% |
| CC(C)(C)NC(=O)c1cnn2c(C(F)(F)F)cc(-c3ccc(F)cc3)nc12 | 6.73% |
| COc1ccc(-c2cc(C(F)(F)F)n3nc(C(=O)NCc4ccccc4Cl)cc3n2)cc1 | -8.37% |
| CCOc1ccccc1C1CC(=O)NC2=C1C(=O)CC(c1ccccc1Cl)C2 (centres undefined) | 36.2% (active) |
| COC(=O)c1c(NC(=O)c2cc3ccccc3oc2=O)sc2c1CCCC2 | -7.92% |
| O=c1c2cc(Cl)ccc2[nH]c(=S)n1Cc1cccnc1 | -1.08% |
| Cc1cccc(C(=O)Nc2ccc(C(=O)N/N=C/c3ccc(O)cc3)cc2)c1 | -12.2% |
| O=c1c2c(nc3n1CCCCC3)sc1c(O)cccc12 | 92.2% (active) |
| CCN(CC)S(=O)(=O)c1ccc2nc(NC(=O)CC(C)C)sc2c1 | 42.2% (active) |
| Fc1ccc(Nc2ncnc3ccc(I)cc23)cc1 | 25.1% |
| COc1ccccc1NC(=O)c1oc2cccnc2c1NC(=O)c1ccc(Cl)cc1 | -6.82% |
| CCOC(=O)c1cc(-c2nnc(-c3ccccc3)o2)c(C)nc1C | -1.76% |
| CC(=O)C(C(C)=O)c1cc(Nc2ccc(C)cc2)c2c3c(onc13)-c1ccccc1C2=O | 3.02% |
| CC1(C2CCN(C(=O)c3ccc(N4CCCCC4)cc3)CC2)NC(=O)NC1=O (centres undefined) | -7.9% |
| O=C(CCSc1ccccc1)Nc1cccc2ccc(-n3ccnc3)nc12 | -3.58% |
| CCN1CCN(S(=O)(=O)c2ccc(F)c(C(=O)Nc3cccc(C)c3C)c2)CC1 | 3.75% |
| CCOc1ccc(C2N(c3cccc(Cl)c3)C(=O)C3CCCN32)cc1OC (centres undefined) | 0.7% |
| CC(=O)c1c(C)oc2c1cc(NS(=O)(=O)c1cccc3cccnc13)c1ccccc12 | -0.78% |
| C/C(=N/NC(=O)c1ccccn1)c1ccccc1 | 14.7% |
| CCOCCOC(=O)COc1ccc2c(C)cc(=O)oc2c1 | 3.62% |
| CCOc1ccc(C2C(C#N)=C(N)N(N(C)C)C3=C2C(=O)CC(c2ccccc2)C3)cc1 (centres undefined) | 17.9% |
| CCN(CC)C(=O)C1CCCN(c2ncnc3c2cnn3-c2ccccc2)C1 (centres undefined) | 34.1% (active) |
